A selection: hits, their analogues and other compounds. The true share with any hit is near 6.8%.
C diff growth: blocks growth of Clostridium difficile; hit rate 0.25% among 86,000; AID 1259249; growth activity, negative = inhibition, % at 16 µg/mL (by protocol); Clostridium difficile clinical isolate growth, OD600, 24 h; hits give low values;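 active = mean growth activity at or below -80% and every replicate also at or below -80%; inconclusive = mean at or below -80% but some replicate above -80%; inactive = mean growth activity above -80%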;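 note: 0% = DMSO wells and -100% = levofloxacin 16 µg/mL wells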
T cruzi growth: blocks T. cruzi growth in NIH3T3 culture; T. cruzi beta-gal in NIH3T3, GalScreen luminescence, 90 h; inhibition, % at 8.34 µM; hit rate 5.9% among 77,000; AID 624255;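 active = mean inhibition above about 93%, with at least 55% of replicates each passing it, limit read from the data, passing the limit was not always enough; inconclusive = only one of those two conditions holds; inactive = neither condition holds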
Pf Dd2 growth: inhibitors of Plasmodium falciparum Dd2 growth; hit rate 2.3% among 94,000; AID 1159554; activity change, % at 10 µM; P. falciparum Dd2 growth, SYBR Green, 72 h; hits give low values; in the data active = activity change below about -80%; inconclusive = no clear call, values can overlap the other calls
The depositor's hits bear a star; ? = inconclusive; . = no result given.

SMILES	C diff growth	T cruzi growth	Pf Dd2 growth
COc1ccc2c3c(n(C)c2c1)[C@@H](CO)N(C(=O)C1CC1)CC31CN(C(=O)Nc2cccc(F)c2)C1	-10.9	.	-87.5*
Cc1noc(C)c1S(=O)(=O)N(C)C[C@H]1OCCCC[C@H](C)Oc2ccc(NC(=O)C3CCCCC3)cc2C(=O)N([C@H](C)CO)C[C@H]1C	3.3	32.2	-58.7
COc1ccc(S(=O)(=O)N(C)C[C@@H]2Oc3ccc(NS(=O)(=O)c4c(C)noc4C)cc3C(=O)N([C@@H](C)CO)C[C@H]2C)cc1	1.9	-5.0	-37.0
O=C(C[C@H]1CC[C@H](NS(=O)(=O)c2ccccc2)[C@H](CO)O1)NCc1ccc(Cl)c(Cl)c1	-7.6	-1.0	-13.3
O=C(NCC[C@H]1CC[C@@H](NS(=O)(=O)c2ccccc2F)[C@@H](CO)O1)c1ccc(F)cc1	.	-73.1	-10.0
C[C@@H]1CN([C@H](C)CO)C(=O)c2cc(C3=CCCCC3)cnc2O[C@H]1CN(C)S(C)(=O)=O	.	55.6	13.4
COc1cccc(-c2ccc3c(c2)[C@@H]2[C@@H](CCN2C(=O)Nc2ccccc2OC)[C@@H](CO)N3C)c1	-97.4*	85.3	-33.9
Cc1noc(C)c1S(=O)(=O)N(C)C[C@@H]1OCCCC[C@@H](C)Oc2ccc(NC(=O)C3CCCCC3)cc2C(=O)N([C@H](C)CO)C[C@H]1C	7.8	4.9	-61.4
COc1ccc(-c2ccccc2[C@H]2[C@@H](CO)N(C(=O)C3CCOCC3)[C@H]2C#N)cc1	-5.0	.	-86.8*
C[C@@H]1CN([C@@H](C)CO)C(=O)Cc2cc(NC(=O)Cc3cn(C)c4ccccc34)ccc2O[C@H]1CN(C)Cc1ccc(Oc2ccccc2)cc1	40.6	8.6	-90.4*
CO[C@H]1CN(C)C(=O)c2cc(NC(=O)c3nc4ccccc4s3)ccc2OC[C@@H](C)NC[C@@H]1C	.	-37.8	-87.1*
COc1ccc(S(=O)(=O)N(C)C[C@H]2Oc3cc(C#CC4CCCCC4)ccc3S(=O)(=O)N([C@H](C)CO)C[C@H]2C)cc1	.	54.6	-66.2
CCCC[C@@H](O)C1=C(COc2ccccc2)C[C@H]2C(=O)N(Cc3ccccc3)C(=O)[C@H]2[C@H]1CO	3.8	.	.
CC(C)c1cn(CC[C@@H]2CC[C@@H](NS(=O)(=O)c3ccc(F)cc3)[C@@H](CO)O2)nn1	-2.4	-18.9	2.1
CCCC#Cc1ccc2c(c1)O[C@@H](CN(C)Cc1ccccc1)[C@H](C)CN([C@H](C)CO)S2(=O)=O	.	.	15.2
COc1cccc(C(=O)Nc2ccc3c(c2)C(=O)N(C)C[C@H](OC)[C@@H](C)CN(CCc2ccccc2)[C@@H](C)CO3)c1	.	91.3	-74.0
C/C=C/c1ccc2c(c1)O[C@H](CN(C)C(=O)c1ccccc1)[C@H](C)CN([C@H](C)CO)S2(=O)=O	-3.4	.	-8.5
Cc1ccc(S(=O)(=O)N(C)C[C@@H]2Oc3ccc(NC(=O)CCCCCC(=O)Nc4ccccc4N)cc3C(=O)N([C@@H](C)CO)C[C@@H]2C)cc1	-0.9	.	-89.1*
C[C@@H]1CN([C@@H](C)CO)C(=O)c2cc(NC(=O)Nc3ccccc3)ccc2O[C@@H]1CN(C)Cc1ccc(C(=O)Nc2ccccc2N)cc1	0.8	47.7	-83.5*
CNC[C@@H]1Oc2ncc(-c3cccc(C(=O)N(C)C)c3)cc2C(=O)N([C@@H](C)CO)C[C@H]1C	-0.4	.	22.1
C[C@@H]1CCCCO[C@@H](CN(C)Cc2ccc3c(c2)OCO3)[C@H](C)CN([C@@H](C)CO)C(=O)c2cc(NC(=O)Nc3ccccc3)ccc2O1	3.8	83.8	-76.1
C[C@H]1CN([C@@H](C)CO)S(=O)(=O)c2ccc(-c3ccc(F)cc3)cc2O[C@H]1CN(C)C(=O)C1CCC1	.	79.5	-34.0
C[C@@H]1CN([C@@H](C)CO)C(=O)c2ccccc2-c2ccccc2CO[C@H]1CN(C)C(=O)Nc1cccc(F)c1	.	22.4	-83.4*
COc1ccc(S(=O)(=O)N(C)C[C@@H]2Oc3ncc(-c4ccc(F)cc4)cc3C(=O)N([C@H](C)CO)C[C@@H]2C)cc1	-0.1	28.6	-75.4
Cc1noc(C)c1S(=O)(=O)N(C)C[C@@H]1OCCCC[C@H](C)Oc2ccc(NC(=O)C3CCCCC3)cc2C(=O)N([C@@H](C)CO)C[C@H]1C	-0.8	-7.6	-82.8*
SMILES	C diff growth	T cruzi growth	Pf Dd2 growth
CN1CCN(C(=O)C[C@H]2C[C@@H]3c4cc(NS(C)(=O)=O)ccc4O[C@@H]3[C@@H](CO)O2)CC1	-8.8	-27.0	21.2
CCC(=O)N1CCC2(CC1)CN(CC1CCCCC1)[C@@H](CO)c1c2c2ccc(OC)cc2n1C	2.7	.	-85.5*
C[C@H]1CN([C@@H](C)CO)S(=O)(=O)c2ccc(C#Cc3ccccc3F)cc2O[C@H]1CN(C)C(=O)c1ccc2c(c1)OCO2	-0.7	.	-88.0*
C[C@@H]1CN([C@@H](C)CO)C(=O)c2cc(NC(=O)CCN3CCOCC3)ccc2O[C@@H]1CN(C)Cc1ccc(Cl)c(Cl)c1	2.8	-33.9	-0.1
COc1ccc(S(=O)(=O)N[C@H]2C=C[C@H](CC(=O)N3CCN(c4ccccc4)CC3)O[C@@H]2CO)cc1	-4.3	8.2	5.4
CC(=O)N1[C@@H]2Cn3c(cccc3=O)[C@H]1[C@@H](C(=O)N1CCc3ccccc3C1)[C@@H]2CO	3.5	-16.0	-4.3
C[C@H](NC(=O)C[C@@H]1C[C@H]2c3cc(NC(=O)C4CCOCC4)ccc3O[C@H]2[C@@H](CO)O1)c1ccccc1	.	-72.0	22.3
CCCNC(=O)C[C@H]1C[C@H]2c3cc(NC(=O)Cc4ccncc4)ccc3O[C@H]2[C@H](CO)O1	-1.2	-77.5	2.7
C[C@@H]1CN([C@@H](C)CO)C(=O)Cc2cc(NC(=O)Nc3cccc4ccccc34)ccc2O[C@@H]1CN(C)CC1CC1	-0.6	36.5	-85.2*
Cc1ccc(-c2ccc([C@H]3[C@@H](CO)N4CCCCN(Cc5cncnc5)C[C@H]34)cc2)cc1	-9.4	18.4	-8.3
COc1cccc(CN(C)C[C@H]2OCc3ccccc3-c3c(n(C)c4ccccc34)C(=O)N([C@@H](C)CO)C[C@H]2C)c1	26.6	.	-86.5*
C[C@H]1CN([C@@H](C)CO)C(=O)c2c(c3ccccc3n2C)-c2ccccc2CO[C@@H]1CN(C)Cc1cccc2c1OCCCO2	8.4	.	-79.7
C[C@@H]1CCCCO[C@@H](CN(C)S(=O)(=O)c2ccc(F)cc2)[C@@H](C)CN([C@H](C)CO)C(=O)c2cc(NS(=O)(=O)c3ccc(F)cc3)ccc2O1	-1.1	49.2	-46.9
COc1ccc2c3c(n(C)c2c1)[C@@H](CO)N(S(C)(=O)=O)CC31CCN(C(=O)CN(C)C)CC1	-1.8	.	-88.6*
O=C(C[C@H]1CC[C@H](NC(=O)c2ccc(F)cc2)[C@@H](CO)O1)NCc1ccncn1	5.1	7.8	18.2
C[C@H](CO)N1C[C@H](C)[C@H](CN(C)CC2CCCCC2)Oc2ccc(NC(=O)CCC(F)(F)F)cc2C1=O	7.8	6.7	-2.9
C[C@@H]1CCCCO[C@H](CN(C)Cc2ccc(C(F)(F)F)cc2)[C@H](C)CN([C@@H](C)CO)C(=O)c2cc(NC(=O)Nc3ccc4c(c3)OCO4)ccc2O1	.	83.0	-79.7
COc1ccc(C#Cc2ccc3c(c2)[C@H]2[C@H](CCN2C(=O)C2CCCC2)[C@@H](CO)N3)cc1	4.8	.	-95.0*
C[C@@H]1CN([C@@H](C)CO)S(=O)(=O)c2ccc(C#Cc3cccc(F)c3)cc2O[C@@H]1CN(C)C	-5.4	-11.9	-51.1

Source: PubChem (Broad Institute)
